A value given as a limit tells only on which side of the number the result lay.

The assay deals with T1, TALE1-NH (CACNA1C site 1 activator) (Xanthomonas (engineered), UniProt P14727 SEQ:1-983).
T1 chain: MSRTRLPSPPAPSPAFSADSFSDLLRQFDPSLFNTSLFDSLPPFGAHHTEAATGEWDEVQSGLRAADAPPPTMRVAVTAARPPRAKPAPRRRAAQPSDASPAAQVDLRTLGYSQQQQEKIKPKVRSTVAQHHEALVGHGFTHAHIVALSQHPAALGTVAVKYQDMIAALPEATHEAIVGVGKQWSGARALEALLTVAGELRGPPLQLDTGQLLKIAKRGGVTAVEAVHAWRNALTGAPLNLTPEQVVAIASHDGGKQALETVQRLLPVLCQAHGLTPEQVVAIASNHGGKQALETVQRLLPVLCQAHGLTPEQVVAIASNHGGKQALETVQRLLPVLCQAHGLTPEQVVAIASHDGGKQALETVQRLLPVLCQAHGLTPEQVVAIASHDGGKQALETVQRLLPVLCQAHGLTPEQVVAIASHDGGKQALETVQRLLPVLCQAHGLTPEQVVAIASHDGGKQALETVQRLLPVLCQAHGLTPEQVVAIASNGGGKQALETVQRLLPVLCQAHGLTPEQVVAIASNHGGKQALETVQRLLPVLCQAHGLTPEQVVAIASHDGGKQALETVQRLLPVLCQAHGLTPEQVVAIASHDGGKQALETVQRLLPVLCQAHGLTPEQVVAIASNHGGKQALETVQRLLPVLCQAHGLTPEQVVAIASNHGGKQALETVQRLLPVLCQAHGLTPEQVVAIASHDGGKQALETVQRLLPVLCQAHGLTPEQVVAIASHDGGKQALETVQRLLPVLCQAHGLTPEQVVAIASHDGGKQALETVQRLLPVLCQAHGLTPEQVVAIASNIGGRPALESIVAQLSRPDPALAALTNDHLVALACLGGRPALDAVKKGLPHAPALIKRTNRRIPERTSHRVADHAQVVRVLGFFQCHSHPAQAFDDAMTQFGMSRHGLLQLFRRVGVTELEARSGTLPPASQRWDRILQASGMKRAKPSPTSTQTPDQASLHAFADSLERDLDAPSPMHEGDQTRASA
The assay is described as follows: cell_activity; luciferase reporter. The note with it: tags: VP64, 2A-GFP; dsDNA, one strand shown. As to the method: TALEs using NN, NK, NH, and HN as the G-targeting RVD were synthesized to target two distinct 18 bp target sites in the human CACNA1C locus. Changes in mRNA are measured using qRT-PCR as described previously. VP64, VP64 transcription activation domain. All results are collected from three independent experiments in HEK 293FT cells. Error bars indicate s.e.m.; n=3. FIG. 19(b) discloses SEQ ID NOS 63 and 62, respectively, in order of appearance.
To determine whether NH and HN are suitable replacements for NN as the G-specific RVD, specificity and activity strength of NN, NK, NH, and HN were directly compared. Two 18 bp targets within the CACNA1C locus in the human genome were chosen and four TALEs for each target were constructed, using NN, NK, NH, or HN as the G-targeting RVD (FIG. 19a). […] For each CACNA1C target site, four luciferase reporters were constructed: wild type genomic target, and wild type target with 2, 4, or all guanines mutated into adenines (FIG. 19a, G-to-A reporters), and compared the activity of each TALE using these reporters (FIG. 19a). […] Thus, focus was placed on the RVDs NN, NK, and NH in subsequent experiments to assess their usefulness in modulating transcription at endogenous human genome targets.
A general note: Reporter assays use an easily measured gene product as a stand-in for the process of interest.
For the sequence TCAACCCCTGCCGGCCCA, the binding signal is 71.4 % reduction vs wild-type site.

Consider TCAACCCCTACCAACCCA, for which the binding signal is < 10 % of wild-type site activation.

These data come from patent US20140271602, “NUCLEOTIDE-SPECIFIC RECOGNITION SEQUENCES FOR DESIGNER TAL EFFECTORS” (THE BROAD INSTITUTE INC., published 2014).
